# Experiments:
# [1] = tested on: P. falciparum NF54-pfs16-GFP early (I-III) stage gametocytes; experiment: relative % inhibition of viable gametocyte number; higher = more gametocytocidal; settings: stage: early (I-III) gametocyte, incubation 72 h
# How it was run: (§1)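 Compound was tested in duplicate at 5 or 0.5 µM on magnet-isolated NF54 pfs16-GFP gametocytes, taken either early (I/IIa, day 2) or late (day 8) and plated at 10% parasitaemia, 0.1% haematocrit. Incubation ran 72 h at 37°C, 5% CO2, 5% O2, followed by overnight MitoTracker Red staining and confocal imaging. Relative inhibition, based on counts of elongated GFP objects with above-cut-off MitoTracker signal, was normalised to in-plate vehicle and positive-control wells.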
# [2] = tested on: P. falciparum NF54-pfs16-GFP late (IV-V) stage gametocytes; experiment: as above; settings: stage: late (IV-V) gametocyte, incubation 72 h
# How it was run: as §1
Compound,relative % inhibition ([1]; 0.5 µM) [%],relative % inhibition ([1]; 5 µM) [%],relative % inhibition ([2]; 0.5 µM) [%],relative % inhibition ([2]; 5 µM) [%]
CCCCCCc1cc(O)c2c3c(c(=O)oc2c1)CCC(C)C3 (stereo not drawn),-14.4,86.1,69.5,98.9
Oc1ccc(Br)cc1CN1CCN(Cc2ccc(Cl)cc2)CC1,12.1,88.4,26.8,31
COc1ccc(CN2CCN(Cc3ccccc3)CC2)c(O)c1,-13.8,-3.4,12.2,7.95
CCCc1cc(O)c2c3c(c(=O)oc2c1)CN(C)CC3,38.5,91.6,38.3,49.1
Oc1ccc(C(=C(Cl)Cl)c2ccc(O)cc2)cc1,-6.22,29.1,-1.73,-7.57
CCOc1cc(CNC(C)C(O)c2ccccc2)cc(Cl)c1OCC (stereo not drawn),-15.8,-1.9,32.7,74.4
CN(N=O)C1=C(NC2CCCCC2)C(=O)c2ccccc2C1=O,34.8,10.4,20.6,38.1
COc1cc(CNCCc2ccc(Cl)cc2)cc(OC)c1O,9.61,87.4,-10.8,3.51
O=C(CCc1ccco1)NC1CCN(CC2(c3ccc(Cl)cc3)CCC2)CC1,-4.87,91.7,21.7,82.2
C=CC12CCN(CC1)C(C(O)c1ccnc3ccc(OC)cc13)C2 (stereo not drawn),91.6,75.8,37.9,36.1
Oc1ccc(Br)cc1CN1CCN(Cc2cccc(F)c2)CC1,-1.27,63.9,50.4,95.9
CCOc1c(Cl)cc(CNC(C)C(O)c2ccccc2)cc1OC (stereo not drawn),-16.9,71.9,-0.71,31.3
